Measured values taken from PubChem BioAssay (NCATS).
A number with no mark means an inactive call. Inconclusive results are not listed. A call without a number means that no potency is given here. Active and inactive are the calls of the source. Unless noted, calls come from the whole dose curve; as a rule, active = well fitted curve in the direction sought with a large enough effect; inconclusive = small, poorly fitted or top-dose-only effect, or another doubt; inactive = no such curve, though single readings can be large; an effect the other way counts as inactive or inconclusive.

What was measured:
[1] = AP1 Signaling Pathway (AID 357; active = well fitted curve in either direction with a large enough effect, not every such curve was filed as active); conditions: ME-180 AP-1-bla reporter, EGF-induced, beta-lactamase ratio, 5 h; at 38 µM (top of the series)
Procedure, shortened: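 ME-180 cells with beta-lactamase reporter under AP-1 response element, stimulated with EC50 EGF; compounds tested in titration series, 5 h at 37 °C. CCF4 substrate added 2.5 h at room temperature; 460/530 nm emission ratio gave %activity and AC50.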

[2] = target: Cytochrome P450 1A2 (Homo sapiens) (UniProt P05177); assay: p450-cyp1a2 (AID 410; calls by dose curve)
Procedure, shortened: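 20nM CYP1A2, 100uM Luciferin-ME (=Km), 100mM KPO4; cpd 10 min RT; +NADPH regen, 60 min RT; stop/detect 20 min; luminescence. Normalized to furafylline 57 uM = full inhibition.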

[3] = Stat Signaling Pathway (AID 446; active = well fitted curve in either direction with a large enough effect, not every such curve was filed as active;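 note: ME-180 cervical cancer cells given 40 pM IL-6 alongside compound; SIE-controlled beta-lactamase reporter measured as 460/530 nm FRET emission ratio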); conditions: ME-180 (cervical carcinoma) SIE beta-lactamase reporter, IL-6 stimulated, 5 h; at 38 µM (top of the series)
Procedure, shortened: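 Overnight-plated ME-180 cells bearing a STAT Inducible Element beta-lactamase reporter; 5 h co-exposure to compound and 40 pM IL-6; values normalized to 300 pM IL-6 and 125 nM JAK inhibitor controls.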

[4] = target: Glucocorticoid receptor (Homo sapiens) (UniProt P04150); assay: GR-GFP Redistribution (AID 450;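 active = compounds whose dose series gives a full or clear partial fitted curve of increased nuclear translocation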; note: potency is the fitted concentration of half-maximal effect); conditions: U2OS GR-GFP nuclear translocation, laser cytometry, 2 h
[5] = target: Glucocorticoid receptor (Homo sapiens) (UniProt P04150); assay: GR-EFC Redistribution (AID 451; calls by dose curve; note: potency is the fitted concentration of half-maximal effect); conditions: CHO-K1 GR-EFC translocation, beta-gal luminescence, 2 h
Procedure, shortened: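 CHO-K1 cells stably expressing nuclear-localized β-gal enzyme acceptor and GR fused C-terminally to the enzyme donor fragment; ligand-driven nuclear translocation restores β-gal by complementation. Compounds titrated up to 46 uM final, 2 h at 37 °C; luminescence read.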

[6] = target: Mitogen-activated protein kinase 10 (Mus musculus) (UniProt Q61831); assay: JNK3 AlphaScreen Assay (AID 530; active = well fitted curve in either direction with a large enough effect, not every such curve was filed as active;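 note: kinase came from lysate of stimulated human HepG2 cells; signal reports phosphorylation of biotinylated GST-cJun 1-79 at Ser73 with 10 µM ATP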)
Procedure, shortened: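 Biotinylated GST-cJun(1-79) served as substrate for JNK3 in HepG2 lysates stimulated with IL-1beta and TNF-alpha. ATP was 10 uM final, pH 7.6. Ser73 phosphorylation was quantified by AlphaScreen (680 nm excitation).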

[7] = target: 3',5'-cyclic-AMP phosphodiesterase 4B (Homo sapiens) (UniProt Q07343); assay: qHTS Assay for Inhibitors of PDE-IV (AID 607; active = well fitted activation curve with a large enough effect in the main read-out, with a control signal flat, not every such curve was filed as active)
Procedure, shortened: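 Live HEK293 cells with a modified cyclic nucleotide-gated (CNG) channel report intracellular cAMP via membrane-potential dye fluorescence (ex 535/em 590 nm). Endogenous PDE-IV was targeted. Compounds were tested at up to 22.9 uM final; RO 20-1724 100 uM served as control.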

[8] = target: Cytochrome P450 3A4 (Homo sapiens) (UniProt P08684); assay: qHTS Assay for Activators of Cytochrome P450 3A4 (AID 885); note: nearly all actives have a fitted effect of over 65% in size
Procedure, shortened: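 Using 20nM recombinant human CYP3A4 in potassium phosphate (200mM), substrate Luciferin-PPXE at 25uM, luminescent luciferin detection followed a 60-min RT NADPH reaction; data scaled to 57 uM ketoconazole.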

[9] = target: Cytochrome P450 2D6 (Homo sapiens) (UniProt P10635); assay: qHTS Assay for Inhibitors and Substrates of Cytochrome P450 2D6 (AID 891); note: potency is the fitted concentration of half-maximal effect; nearly all actives have a fitted effect of over 60% in size
Procedure, shortened: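 Luminescent read-out of luciferin formed by 5 nM human CYP2D6 demethylating 30 uM Luciferin-ME EGE (Km level) over 60 min at room temperature after NADPH regeneration addition. Data normalized to full inhibition by 1.43 uM quinidine.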

[10] = target: Muscarinic acetylcholine receptor M1 (Rattus norvegicus) (UniProt P08482); assay: qHTS Assay for Antagonists of Acetylcholine Muscarinic M1 Receptor: Measurement of IP-One Response (AID 944); note: potency is the fitted concentration of half-maximal effect; nearly all actives have a fitted effect of over 75% in size
Procedure, shortened: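 Read-out: HTRF competition between d2-IP1 and Eu-cryptate anti-IP1 antibody, emission 620 and 665 nm. Stimulus was carbachol, EC80 (200 nM), for 30 min in M1-CHO cells (rat receptor), after 10 min compound pre-treatment.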

[11] = target: Pyruvate kinase (Leishmania mexicana) (UniProt Q27686); assay: qHTS Validation Assay for Inhibitors of Leishmania Mexicana Pyruvate Kinase (AID 945)
Procedure, shortened: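 Eight-point qHTS titrations in triplicate, data normalized to DMSO neutral control. Reaction: 0.2 nM LmPYK E451W mutant, 0.5 mM PEP, 0.1 mM ADP, 7 mM MgCl2, pH 7.2, one hour at room temperature; luminescent ATP detection.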

[12] = target: Pyruvate kinase PKM (Homo sapiens) (UniProt P14618); assay: qHTS Assay for Activators of Human Muscle Pyruvate Kinase (AID 954; active = well fitted curve in the direction sought with a large enough effect, not every such curve was filed as active)
Procedure, shortened: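 Screening used highly purified human pyruvate kinase M2 under submaximal activity, with PEP at its Km and ADP below Km. After an hour at room temperature, ATP was read by luciferase luminescence.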

[13] = target: Alpha-galactosidase A (Homo sapiens) (UniProt P06280); assay: Counterscreen for Glucocerebrosidase Inhibitors: qHTS Assay for Human alpha-Galactosidase at pH 4.5 (AID 992)
Procedure, shortened: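 Each compound is preincubated briefly with 2 nM enzyme before substrate addition (80 uM); plates then sit 20 min at ambient temperature, are quenched with 1M NaOH/1M glycine, and read fluorometrically.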

[14] = target: alpha-glucosidase (Oryza sativa, rice) (UniProt Q653V4); assay: Counterscreen for Glucocerebrosidase Inhibitors: qHTS Assay for Rice alpha-Glucosidase at pH 5.0 (AID 997)
Procedure, shortened: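 Endpoint fluorogenic assay at pH 5.0: compounds (0.7 nM to 77 uM) titrated against 4 nM rice enzyme and 400 uM 4-MU-alpha-glucoside for 20 min at room temperature; NaOH/glycine stop, read ex 365/em 440 nm, Hill-fitted AC50.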

[15] = Validation of Assay for Modulators of Lamin A Splicing (AID 1459; active = well fitted curve in the direction sought with a large enough effect in the signal ratio; the % refers to the signal ratio;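 note: cells exposed to compound for two days before reading; ratio rise marks activators and ratio drop marks inhibitors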)
Procedure, shortened: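 Splicing correction read as GFP (500-530 nm) over DsRed2 (575-640 nm) object intensity after 48 h compound exposure of reporter HeLa S3 clones (600 cells/well, 2% FBS medium); ancitabine and cycloheximide titrations, 0.5% DMSO as vehicle.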

[16] = target: DNA repair nuclease/redox regulator APEX1 (Homo sapiens) (UniProt P27695); assay: qHTS Validation Assay for Inhibitors of the Human Apurinic/apyrimidinic Endonuclease 1 (APE1) (AID 1705;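 note: TAMRA fluorescence gain over two minutes as APE1 cuts a quenched THF abasic duplex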)
Procedure, shortened: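 Activity read as rising fluorescence (598 nm emission, 525 nm excitation) from incision of a TAMRA/BHQ-2 duplex carrying a THF abasic site (50 nM). Compound and enzyme sat 15 min at RT before substrate start; signal change between first and third 60-s reads.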

[17] = Counterscreen for APE1 Inhibitors: Fluorescent Dye Displacement Validation Assay (AID 1707)
Procedure, shortened: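 Loss of Thiazole Orange fluorescence marks promiscuous DNA binders. The dye (250 nM) is mixed with 50 nM abasic-site dsDNA in pH7.5 Tris buffer containing MgCl2, then compounds are added and emission is read once.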

[18] = target: Endonuclease 4 (Escherichia coli (strain K12)) (UniProt P0A6C1); assay: Counterscreen for APE1 Inhibitors: qHTS Validation Assay for Inhibitors of Endonuclease IV (AID 1708)
Procedure, shortened: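 Measured as reaction progress, the fluorescence gain between first and third kinetic reads after adding 50 nM TAMRA/BHQ-2 THF duplex to 2 nM enzyme preincubated 15 min with compound; 2 mM MgCl2, pH 7.5.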

[19] = qHTS for differential inhibitors of proliferation of Plasmodium falciparum line 7G8 (AID 1815);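 note: potency is the fitted concentration of half-maximal effect; parasite growth measured after three days of incubation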
[20] = qHTS for differential inhibitors of proliferation of Plasmodium falciparum line D10 (AID 1877);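 note: parasites grown with compound for 72 h before DNA staining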
[21] = qHTS for differential inhibitors of proliferation of Plasmodium falciparum line W2 (AID 1883); conditions: Potency: Plasmodium falciparum W2 proliferation inhibition;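 note: potency is the fitted concentration of half-maximal effect; parasites grown with compound for 72 h before lysis and staining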
[22] = target: ATP-dependent DNA helicase Q1 (Homo sapiens) (UniProt P46063); assay: qHTS Validation Assay for Inhibitors of RecQ-Like Dna Helicase 1 (RECQ1) (AID 2353)
Procedure, shortened: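 RECQ1T1 50 nM; forked duplex (20 bp + 30-nt ss tails) 200 nM, ATP 2 mM final; pH 8.0, 2 mM MgCl2, 2.5 ug/ml poly(dI-dC); 15 min compound preincubation; discontinuous kinetic read over 2 h at RT.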

[23] = Cytometric Cell-Based qHTS for Inhibitors of the mTORC1 Signaling Pathway in MEF (Tsc2-/-, p53-/-) Cells (AID 2660);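 note: Tsc2 and p53 null MEFs carrying empty vector with compound for 24 h; percent of cells above a phospho-rpS6 to PI ratio cutoff in each well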
Procedure, shortened: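 Percent of cells positive for normalized phospho-S6 staining is reported, with the cutoff set from rapamycin (7.5 nM) versus DMSO wells. Tsc2-/-, p53-/- MEFs received compound for 24 hrs.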

[24] = High Content Imaging Cell-Based qHTS for Inhibitors of the mTORC1 Signaling Pathway in MEF (Tsc2-/-, p53-/-) Cells (AID 2666); conditions: at 38.3 µM (top of the series);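 note: percent of cells scored positive for phospho-rpS6 Ser235/236 immunostaining by imaging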
Procedure, shortened: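 Inhibition of rpS6 phosphorylation is measured by immunofluorescence imaging in empty-vector Tsc2-/-, p53-/- mouse embryonic fibroblasts after 24 hrs compound exposure at 37 degree Celsius. Results are reported as % positive cells per well.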

[25] = High Content Imaging Cell-Based qHTS for Inhibitors of the mTORC1 Signaling Pathway in MEF Cells (AID 2667);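 note: Tsc2-/- p53-/- MEFs stably re-expressing wild-type Tsc2 exposed 24 h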
Procedure, shortened: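 Fixed-cell imaging of phospho-S6 (Ser235/236, Alexa-488) after 24 hrs of compound treatment at 37 degree Celsius. Signal was normalized to Hoechst, and thresholds from the highest and lowest wells split cells into % active versus % non-active.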

[26] = Cytometry Cell-Based qHTS for Inhibitors of the mTORC1 Signaling Pathway in MEF cells (AID 2668);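 note: Tsc2-/- p53-/- mouse embryonic fibroblasts stably re-expressing wild-type Tsc2; percent cells positive for phospho-rpS6 Ser235/236 relative to propidium iodide stain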
Procedure, shortened: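 Phospho-rpS6 (Ser235/236) immunofluorescence over PI signal, scored as % positive cells using thresholds from 7.5 nM rapamycin and DMSO wells, after 24 h compound exposure of WT-Tsc2-rescued Tsc2-/-, p53-/- MEFs. PI cell count recorded for viability.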

[27] = Validation screen for small molecules that induce DNA re-replication in MCF 10A normal breast cells (AID 463097); note: nearly all actives have a fitted effect of over 60% in size
Procedure, shortened: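 Read-out is Hoechst total nuclear intensity by fluorescence scanning imager, flagging increased high-DNA-content nuclei. Compounds were incubated with MCF 10A cells for 48 hr (37 C, 5% CO2) before 40 min staining.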

[28] = target: DNA polymerase III PolC-type (Bacillus subtilis (strain 168)) (UniProt P13267); assay: qHTS Validation Assay for the Inhibitors of DNA Replication in Gram-Positive Bacteria (AID 485295);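 note: reconstituted holoenzyme with PolC plus beta clamp SSB and primase; PicoGreen fluorescence of double-stranded DNA made on primed circular M13 template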
Procedure, shortened: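 Double-stranded DNA product detected by PicoGreen fluorescence after EDTA quench. Compound incubated with B. subtilis holoenzyme (PolC, beta subunit, SSB, primase) before substrate addition; primed replication of M13Gori with dNTPs and NTPs at room temperature; DMSO defines 0% inhibition.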

[29] = target: Tumor susceptibility gene 101 protein (Homo sapiens) (UniProt Q99816); assay: qHTS Validation Assay for Iinhibitors of HIV-1 Budding by Blocking the Interaction of PTAP/TSG101 (AID 485342; calls by dose curve)
Procedure, shortened: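 Fluorescence polarization of 50 nM FITC-PTAP peptide bound to 10 uM Tsg101 binding domain was read after 20 min room-temperature incubation with compounds, in 10 mM HEPES pH 7.5, 0.15 M NaCl, 0.01% Tween 20.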

[30] = qHTS Validation Assay to Find Inhibitors of Chronic Active B-Cell Receptor Signaling (AID 485345; active = well fitted curve in the direction sought with a large enough effect in the main read-out, with a control signal flat, not every such curve was filed as active)
Procedure, shortened: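 TMD8 ABC-DLBCL cells with dox-inducible green luciferase–IκBα fusion and red native luciferase; compounds 46 uM–3 nM, 4 h at 37C with doxycycline in 0.5% FBS IMDM. Green/red ratio normalized to basal and 10 uM MG-132.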

[31] = target: Beta-2 adrenergic receptor (Homo sapiens) (UniProt P07550); assay: qHTS validation assay of beta-arrestin-biased ligands of beta2-adrenergic receptor (AID 485366)
Procedure, shortened: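 Screening used a titration range of up to 46 microM in a beta-arrestin recruitment Tango luciferase assay. Cells in 1% FBS medium were treated 18 hr at 37 degrees C, and luminescence was normalized to %Activity.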

[32] = Quantitative high throughput screen for delayed death inhibitors of the malarial parasite plastid, 96 hour incubation (AID 488745);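 note: luciferase-expressing P. falciparum in erythrocytes at 2% hematocrit and 0.1% parasitemia; nearly all actives have a fitted effect of over 70% in size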
Procedure, shortened: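 Luciferase-expressing P. falciparum, infected RBCs 2% Hct/0.1% parasitemia (final); 96 h cpd exposure, 37 C, 5% CO2; RPMI 1640 + 0.5% Albumax, bicarbonate, gentamycin. Readout: luminescence loss = growth inhibition.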

[33] = Quantitative high throughput screen for delayed death inhibitors of the malarial parasite plastid, 48 hour incubation (AID 488752); note: nearly all actives have a fitted effect of over 65% in size
Procedure, shortened: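 Luciferase-expressing P. falciparum in RBCs, 2% Hct, 0.1% parasitemia final; RPMI 1640 + 0.5% Albumax; 48 h, 37 C, 5% CO2; luminescence readout, signal drop = growth inhibition.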

[34] = target: Thioredoxin reductase 1, cytoplasmic (Rattus norvegicus) (UniProt O89049); assay: qHTS Assay for Substrates of Mammalian Selenoprotein Thioredoxin Reductase 1 (TrxR1) (AID 488772);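 note: a drop in NADPH fluorescence below the no-compound background marks a TrxR1 substrate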
Procedure, shortened: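 In this dual-purpose format, potential substrates are identified from the first fluorescence read after selenite addition, not from the 8-minute delta. Rat enzyme is preincubated with NADPH and then with compound at ~22 deg C.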

Glucocorticoid receptor (Homo sapiens), sequence (P04150 whole entry, looked up, the tested form may be a part): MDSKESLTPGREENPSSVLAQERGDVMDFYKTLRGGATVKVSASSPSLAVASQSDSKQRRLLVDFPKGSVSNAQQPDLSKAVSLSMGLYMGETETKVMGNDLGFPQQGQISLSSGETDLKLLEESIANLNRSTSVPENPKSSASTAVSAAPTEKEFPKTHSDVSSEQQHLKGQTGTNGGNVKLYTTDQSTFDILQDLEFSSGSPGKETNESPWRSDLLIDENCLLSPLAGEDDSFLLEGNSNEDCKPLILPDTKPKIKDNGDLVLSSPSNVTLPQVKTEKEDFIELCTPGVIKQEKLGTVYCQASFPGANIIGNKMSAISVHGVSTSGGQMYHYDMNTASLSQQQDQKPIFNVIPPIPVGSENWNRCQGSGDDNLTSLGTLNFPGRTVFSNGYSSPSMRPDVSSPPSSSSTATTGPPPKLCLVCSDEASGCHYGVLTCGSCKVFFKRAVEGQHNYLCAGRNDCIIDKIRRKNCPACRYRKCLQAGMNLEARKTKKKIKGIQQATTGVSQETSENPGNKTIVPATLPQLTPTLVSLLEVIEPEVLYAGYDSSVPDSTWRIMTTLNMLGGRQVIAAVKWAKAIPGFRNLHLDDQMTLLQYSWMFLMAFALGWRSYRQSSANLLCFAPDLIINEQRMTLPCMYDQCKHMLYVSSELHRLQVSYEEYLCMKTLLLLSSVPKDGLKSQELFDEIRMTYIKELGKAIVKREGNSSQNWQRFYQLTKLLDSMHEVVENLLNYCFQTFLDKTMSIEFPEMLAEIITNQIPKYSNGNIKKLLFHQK
Cytochrome P450 1A2 (Homo sapiens), sequence (P05177 whole entry, looked up): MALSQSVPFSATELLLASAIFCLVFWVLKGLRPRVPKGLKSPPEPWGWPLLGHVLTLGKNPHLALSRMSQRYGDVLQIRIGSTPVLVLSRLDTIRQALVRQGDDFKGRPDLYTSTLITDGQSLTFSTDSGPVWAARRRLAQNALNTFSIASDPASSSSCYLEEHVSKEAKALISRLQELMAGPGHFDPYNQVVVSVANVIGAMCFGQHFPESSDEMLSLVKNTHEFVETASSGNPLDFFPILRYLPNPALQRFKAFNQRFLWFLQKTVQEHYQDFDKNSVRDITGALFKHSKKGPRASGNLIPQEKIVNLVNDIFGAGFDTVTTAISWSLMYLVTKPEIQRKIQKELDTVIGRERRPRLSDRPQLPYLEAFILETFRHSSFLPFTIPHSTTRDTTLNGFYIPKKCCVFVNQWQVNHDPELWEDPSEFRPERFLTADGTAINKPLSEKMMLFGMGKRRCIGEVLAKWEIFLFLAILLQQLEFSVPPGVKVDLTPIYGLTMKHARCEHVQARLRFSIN
Thioredoxin reductase 1, cytoplasmic (Rattus norvegicus), sequence (O89049 whole entry, looked up): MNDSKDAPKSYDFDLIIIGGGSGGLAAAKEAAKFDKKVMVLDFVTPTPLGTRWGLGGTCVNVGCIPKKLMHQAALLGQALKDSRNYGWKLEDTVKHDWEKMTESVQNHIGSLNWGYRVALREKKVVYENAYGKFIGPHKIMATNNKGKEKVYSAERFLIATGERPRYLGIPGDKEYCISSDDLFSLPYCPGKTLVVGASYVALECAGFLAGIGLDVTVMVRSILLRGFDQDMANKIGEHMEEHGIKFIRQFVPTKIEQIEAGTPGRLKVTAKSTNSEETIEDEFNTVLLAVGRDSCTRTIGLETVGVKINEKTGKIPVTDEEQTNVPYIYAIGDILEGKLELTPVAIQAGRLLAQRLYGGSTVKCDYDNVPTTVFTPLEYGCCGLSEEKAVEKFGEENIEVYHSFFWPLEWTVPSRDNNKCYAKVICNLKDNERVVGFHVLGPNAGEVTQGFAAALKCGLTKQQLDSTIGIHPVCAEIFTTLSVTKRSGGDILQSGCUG
Alpha-galactosidase A (Homo sapiens), sequence (P06280 whole entry, looked up): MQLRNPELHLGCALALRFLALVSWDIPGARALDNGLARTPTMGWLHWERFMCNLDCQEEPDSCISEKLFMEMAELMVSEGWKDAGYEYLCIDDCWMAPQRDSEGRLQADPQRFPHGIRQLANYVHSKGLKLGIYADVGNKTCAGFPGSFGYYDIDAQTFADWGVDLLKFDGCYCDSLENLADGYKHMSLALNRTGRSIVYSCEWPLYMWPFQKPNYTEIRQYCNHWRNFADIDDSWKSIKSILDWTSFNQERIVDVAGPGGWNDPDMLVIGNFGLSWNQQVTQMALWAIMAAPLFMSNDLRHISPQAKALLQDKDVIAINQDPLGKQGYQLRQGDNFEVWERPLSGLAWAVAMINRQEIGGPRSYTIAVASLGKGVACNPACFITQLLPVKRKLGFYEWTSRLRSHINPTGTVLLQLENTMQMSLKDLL
Beta-2 adrenergic receptor (Homo sapiens), sequence (P07550 whole entry, looked up): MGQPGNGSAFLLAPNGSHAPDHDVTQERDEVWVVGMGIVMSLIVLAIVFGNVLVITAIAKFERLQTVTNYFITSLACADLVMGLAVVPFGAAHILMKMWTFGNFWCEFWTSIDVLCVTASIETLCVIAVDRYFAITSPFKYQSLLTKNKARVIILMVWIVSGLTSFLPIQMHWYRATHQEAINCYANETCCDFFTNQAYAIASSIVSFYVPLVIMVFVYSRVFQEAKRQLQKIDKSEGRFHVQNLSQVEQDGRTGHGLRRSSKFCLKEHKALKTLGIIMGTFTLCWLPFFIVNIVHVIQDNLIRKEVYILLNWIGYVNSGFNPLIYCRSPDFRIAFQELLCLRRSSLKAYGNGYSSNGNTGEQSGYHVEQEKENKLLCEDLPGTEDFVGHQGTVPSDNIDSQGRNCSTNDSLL
3',5'-cyclic-AMP phosphodiesterase 4B (Homo sapiens), sequence (Q07343 whole entry, looked up): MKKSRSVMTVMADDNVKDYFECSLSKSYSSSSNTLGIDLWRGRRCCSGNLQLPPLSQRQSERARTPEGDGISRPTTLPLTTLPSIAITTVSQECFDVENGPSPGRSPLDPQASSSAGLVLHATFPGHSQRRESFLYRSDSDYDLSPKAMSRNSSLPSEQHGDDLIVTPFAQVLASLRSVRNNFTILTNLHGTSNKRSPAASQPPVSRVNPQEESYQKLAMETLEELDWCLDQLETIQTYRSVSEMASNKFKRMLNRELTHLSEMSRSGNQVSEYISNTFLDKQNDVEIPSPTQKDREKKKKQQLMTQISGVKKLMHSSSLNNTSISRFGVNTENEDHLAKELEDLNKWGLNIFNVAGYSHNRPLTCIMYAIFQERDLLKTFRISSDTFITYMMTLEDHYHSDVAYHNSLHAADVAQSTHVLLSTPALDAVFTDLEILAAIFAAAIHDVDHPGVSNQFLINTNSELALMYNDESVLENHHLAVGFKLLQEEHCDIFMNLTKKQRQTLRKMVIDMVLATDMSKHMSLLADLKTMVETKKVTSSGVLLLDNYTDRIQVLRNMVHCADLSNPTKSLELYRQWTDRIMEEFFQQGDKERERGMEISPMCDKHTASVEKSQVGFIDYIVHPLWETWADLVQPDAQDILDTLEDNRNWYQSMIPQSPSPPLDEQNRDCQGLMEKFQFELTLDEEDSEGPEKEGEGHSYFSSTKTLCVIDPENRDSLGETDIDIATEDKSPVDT
Tumor susceptibility gene 101 protein (Homo sapiens), sequence (Q99816 whole entry, looked up, the tested form may be a part): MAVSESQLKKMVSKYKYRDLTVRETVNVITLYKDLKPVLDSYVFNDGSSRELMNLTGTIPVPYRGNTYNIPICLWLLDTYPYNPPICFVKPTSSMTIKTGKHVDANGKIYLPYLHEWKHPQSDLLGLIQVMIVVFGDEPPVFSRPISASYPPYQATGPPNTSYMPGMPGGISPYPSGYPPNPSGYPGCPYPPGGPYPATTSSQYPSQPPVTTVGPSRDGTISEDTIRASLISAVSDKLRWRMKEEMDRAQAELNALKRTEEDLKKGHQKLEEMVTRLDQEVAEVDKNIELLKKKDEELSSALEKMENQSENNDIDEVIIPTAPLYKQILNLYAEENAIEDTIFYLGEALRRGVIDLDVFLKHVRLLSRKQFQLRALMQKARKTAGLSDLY
Muscarinic acetylcholine receptor M1 (Rattus norvegicus), sequence (P08482 whole entry, looked up): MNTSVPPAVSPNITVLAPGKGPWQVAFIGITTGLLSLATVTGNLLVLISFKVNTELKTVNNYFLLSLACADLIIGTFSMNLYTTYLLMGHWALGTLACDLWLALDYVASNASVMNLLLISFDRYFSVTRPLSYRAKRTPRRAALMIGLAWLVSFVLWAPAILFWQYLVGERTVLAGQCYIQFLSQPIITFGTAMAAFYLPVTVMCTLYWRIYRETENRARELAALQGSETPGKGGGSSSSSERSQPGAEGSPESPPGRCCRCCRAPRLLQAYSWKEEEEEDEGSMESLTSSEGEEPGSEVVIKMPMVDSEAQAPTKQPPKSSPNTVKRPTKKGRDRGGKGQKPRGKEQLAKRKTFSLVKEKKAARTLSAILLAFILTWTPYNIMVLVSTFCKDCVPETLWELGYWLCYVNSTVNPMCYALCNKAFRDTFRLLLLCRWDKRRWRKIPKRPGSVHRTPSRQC
DNA repair nuclease/redox regulator APEX1 (Homo sapiens), sequence (P27695 whole entry, looked up): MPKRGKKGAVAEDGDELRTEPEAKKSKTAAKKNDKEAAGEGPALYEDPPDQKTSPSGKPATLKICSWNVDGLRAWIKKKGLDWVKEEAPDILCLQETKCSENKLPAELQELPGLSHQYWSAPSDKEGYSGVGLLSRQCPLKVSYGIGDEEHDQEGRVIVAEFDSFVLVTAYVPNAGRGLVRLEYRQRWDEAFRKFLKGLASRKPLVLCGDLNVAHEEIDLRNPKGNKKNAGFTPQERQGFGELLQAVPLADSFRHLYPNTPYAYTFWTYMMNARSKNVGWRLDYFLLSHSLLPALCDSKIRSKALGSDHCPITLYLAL

Structure (SMILES): C1CCC(N=C(NC23CC4CC(CC(C4)C2)C3)N2CCOCC2)CC1
- activity change, negative = inhibition [1]: 8.68%
- Potency [2]: inactive
- activity, negative = inhibition [3]: 17.1%
- Potency [4]: > 46 µM
- Potency [5]: > 46 µM
- Potency [6]: inactive
- Potency [7]: inactive
- Potency [8]: inactive
- Potency [9]: 0.631 µM (active)
- Potency [10]: 17.8 µM (active)
- Potency [11]: inactive
- outcome [12]: inactive
- outcome [13]: inactive
- outcome [14]: inactive
- outcome [15]: inactive
- Potency [16]: inactive
- Potency [17]: inactive
- Potency [18]: inactive
- Potency [19]: 7.94 µM (active)
- Potency [20]: inactive
- Potency [21]: 7.08 µM (active)
- Potency [22]: inactive
- outcome [23]: inactive
- outcome [24]: inactive
- Potency [25]: inactive
- Potency [26]: inactive
- Potency [27]: inactive
- Potency [28]: inactive
- outcome [29]: inactive
- outcome [30]: inactive
- outcome [31]: inactive
- Potency [32]: inactive
- Potency [33]: inactive
- outcome [34]: inactive
